Screening data (PubChem)
Most compounds without a hit are left out; they make up all but 6.9% or so of the library.
KB-V1 cytotox: qHTS assay for MDR1-selective chemotherapeutics: Primary screen using the drug-selected MDR subline cells KB-V1. hit rate 3.4% among 400,000. Potency, µM (series often up to 46.1 µM), actives largely listed as cytotoxic. KB-V1 MDR cells viability, CellTiter-Glo, 72 h; note: nearly all actives have a fitted effect of over 60% in size
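Cells of the MDR subline KB-V1 are plated, dosed with compound at multiple concentrations, and incubated 72 h at 37 degrees C; CellTiter-Glo is then added and luminescence read after 10 min.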
MCF10A rereplic: A quantitative high throughput screen for small molecules that induce DNA re-replication in MCF 10a normal breast cells. hit rate 2.9% among 350,000. Potency, µM (series often up to 46.1 µM), usual class: activators. MCF 10A DNA re-replication, Hoechst nuclear intensity, 48 h; note: nearly all actives have a fitted effect of over 50% in size
S-ASM inh: Inhibitors of Secretory Acid Sphingomyelinase (S-ASM): qHTS | placental ASM, HMU-PC fluorogenic substrate, 60 min | Potency, µM (top dose mostly 57.5 µM), hits mostly inhibitors | hit rate 0.006% among 340,000
Target sequence (P17405 47-631 limits assumed): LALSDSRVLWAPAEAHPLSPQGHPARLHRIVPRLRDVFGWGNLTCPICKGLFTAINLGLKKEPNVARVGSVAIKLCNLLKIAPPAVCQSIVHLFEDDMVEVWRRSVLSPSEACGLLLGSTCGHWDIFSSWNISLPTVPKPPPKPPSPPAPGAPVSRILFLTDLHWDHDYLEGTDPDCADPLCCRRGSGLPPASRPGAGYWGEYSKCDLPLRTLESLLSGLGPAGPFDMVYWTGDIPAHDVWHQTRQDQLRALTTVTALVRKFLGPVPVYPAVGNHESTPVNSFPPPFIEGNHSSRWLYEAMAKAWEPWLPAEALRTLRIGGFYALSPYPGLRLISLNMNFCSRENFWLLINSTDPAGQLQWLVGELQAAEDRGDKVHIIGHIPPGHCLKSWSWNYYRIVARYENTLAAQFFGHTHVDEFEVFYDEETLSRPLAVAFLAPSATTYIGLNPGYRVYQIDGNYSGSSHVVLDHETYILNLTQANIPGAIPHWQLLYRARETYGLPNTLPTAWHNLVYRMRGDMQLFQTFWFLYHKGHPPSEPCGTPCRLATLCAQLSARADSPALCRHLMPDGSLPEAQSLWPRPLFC
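Human placenta-derived ASM enzyme was preincubated with compound for 10 minutes at room temperature, then given fluorogenic substrate HMU-PC0 (9 uM final) for 60 minutes at 37 °C; a pH 10 stop preceded fluorescence reading at Ex 386/Em 447 nm.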
KB-3-1 cytotox: qHTS assay for MDR1-selective chemotherapeutics: Primary screen using the parental adenocarcinoma cell KB-3-1; KB-3-1 viability, CellTiter-Glo ATP luminescence, 72 h; Potency, µM (titrated, usually from 46.1 µM), most hits filed as cytotoxic; hit rate 1.4% among 400,000; note: nearly all actives have a fitted effect of over 60% in size
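KB-3-1 parental drug-naive adenocarcinoma cells in DMEM/10% FBS, incubated 72 h at 37 C with pin-transferred compounds across a concentration series. Viability by CellTiter-Glo luminescence; concentration-response curves fitted after normalization.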
Giardia kill: Small Molecules that selectively kill Giardia lamblia: qHTS; Giardia lamblia trophozoite viability; hit rate 0.15% among 340,000; activity change, % at 7.66 µM, hits read low; in the data active = activity change below about -80%; inconclusive = between about -30% and that limit;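 note: parasites exposed to compound for two days anaerobically before the ATP read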
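Killing of trophozoites was scored by loss of ATP luminescence after a 48 hrs anaerobic exposure to compounds at 37 deg C, using 100 cells per well.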
SW480 rereplic: A quantitative high throughput screen for small molecules that induce DNA re-replication in SW480 colon adenocarcinoma cells. SW480 DNA re-replication, Hoechst DNA content imaging, 48 h. Potency, µM (top dose mostly 46.1 µM), actives largely listed as activators. hit rate 1.8% among 340,000; note: nearly all actives have a fitted effect of over 55% in size
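250 cells/well; 23 nL cpd via pin tool; 48 hr, 37 C, 5% CO2; Hoechst 40 min; imager read of total nuclear intensity, ex 405/em 500-530 nm.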
Numbers stand for hits; n = inactive; u = inconclusive; x = not tested or not shown. Unless noted, calls come from the whole dose curve; as a rule, active = well fitted curve in the direction sought with a large enough effect; inconclusive = small, poorly fitted or top-dose-only effect, or another doubt; inactive = no such curve, though single readings can be large; an effect the other way counts as inactive or inconclusive.

SMILES | KB-V1 cytotox | MCF10A rereplic | S-ASM inh | KB-3-1 cytotox | Giardia kill | SW480 rereplic
CNC(=O)C1CCC(Cn2c(=O)c3sccc3n(CC(=O)Nc3ccc(C)c(C)c3)c2=O)CC1 (centres undefined) | u | x | x | n | x | x
CCOc1ccc(NC(=O)c2ccccc2NC(=O)CN(C)CC(=O)Nc2ccc(C)cc2)cc1 | n | n | n | n | n | n
CN(CCC#N)C(=O)COC(=O)c1c2c(nc3ccccc13)/C(=C\c1ccco1)CC2 | n | u | n | n | n | 4.11µM
Cc1ccc(NC(=O)Cn2c(=O)ccc3cc(S(=O)(=O)N4CCC(C)CC4)ccc32)cc1C | u | x | x | n | x | x
COc1ccccc1CNC(=O)c1csc2c1CCCC2 | n | n | n | n | n | n
COc1ccccc1NC(=O)c1oc2ccccc2c1NC(=O)c1ccc(S(=O)(=O)N(C)C)cc1 | n | x | x | n | x | x
COC(=O)c1ccccc1NC(=O)c1ccc(-c2cccc(Cl)c2)o1 | n | n | n | n | n | n
Cc1cc(NC(=O)Cc2c(F)cccc2Cl)no1 | n | 7.3µM | n | n | n | u
COc1ccc(/C=C2\SC(=S)N(CCCC(=O)N3CCOCC3)C2=O)cc1 | u | u | n | 23µM | n | u
CCOc1ccccc1CNC(=O)C1=C(C)C(=O)OC12CCN(C(C)=O)CC2 | n | x | x | n | x | x
CSc1ccc2nnc(-c3ccc(C)cc3)n2n1 | n | x | x | n | u | x
N#CCc1nn(-c2ccccc2)c2ncnc(N)c12 | n | n | n | n | n | n
O=S1(=O)N=C(Oc2ccccc2-c2ccccc2)c2ccccc21 | u | x | x | n | x | x
O=C1C2C3c4ccccc4C(c4ccccc43)[C@@H]2C(=O)N1c1nc(-c2ccccc2)cs1 (some centres undefined) | 21µM | n | n | n | n | n
O=C(CCc1ccccc1)NNC(=S)NC(=O)c1ccccc1 | u | 3.3µM | n | n | n | 3.7µM
Cc1ccc(Nc2nc(NCc3ccco3)nc3nccnc23)cc1C | n | x | x | n | n | x
CC1CCCCC1NC(=O)COC(=O)c1c2c(nc3ccccc13)/C(=C\c1ccco1)CC2 (centres undefined) | n | 18.4µM | n | n | n | u
CC1C(=O)N(c2ccc(S(=O)(=O)N(C)C)cc2)C1(/C=C/c1ccccc1)C(=O)NC1CCCC1 (centres undefined) | u | n | n | n | n | n
COc1cc(/C=C/C(=O)N2CCN(C(=O)/C=C/c3cc(OC)c(OC)c(OC)c3)CC2)cc(OC)c1OC | n | n | n | n | n | n
C=CCn1c(=O)c(C(=O)NCc2ccccc2Cl)c(O)c2ccccc21 | n | 23.1µM | n | u | n | n
COc1ccc(C(=O)/C=C/c2cn(CN3CCN(C)CC3)c3ccccc23)cc1 | n | 8.2µM | n | u | n | 21µM
CCN(CCCNC(=O)CCCN1C(=O)COc2ccc(C)cc21)c1cccc(C)c1 | 12µM | n | n | n | n | n
Cn1c(=O)c2c(nc(Cl)n2Cc2ccncc2)n(C)c1=O | n | n | n | n | n | u
COc1ccc(-n2sc3c(c2=S)-c2cc(OC)ccc2NC3(C)C)cc1 | n | n | u | n | n | n
O=C1C=C(c2ccc3[nH]ccc3c2)C[C@@H](c2ccc(F)cc2)C1 | n | 20.6µM | n | u | n | n
SMILES | KB-V1 cytotox | MCF10A rereplic | S-ASM inh | KB-3-1 cytotox | Giardia kill | SW480 rereplic
COc1ccc(OC)c(NC(=O)C2CCN(Cc3cnn(-c4ccccc4)c3-n3cccc3)CC2)c1 | 8.2µM | n | n | n | n | u
CNC(=O)C1CC(=O)N(CCc2ccc(OC)c(OC)c2)C(=Nc2ccc(F)cc2)S1 (centres undefined) | n | n | n | n | n | u
CC(C)c1ccc(/C=C/c2[nH]c(=O)[nH]c(=O)c2[N+](=O)[O-])cc1 | n | 18.4µM | n | n | n | n
c1ccc(N2CCN(Cc3cnc(N4CCOCC4)s3)CC2)cc1 | 13µM | u | n | n | n | n
Cc1ccc(-c2csc(NC(=O)/C=C/c3cccs3)n2)cc1C | 9.2µM | u | n | u | n | n
CCn1c(=O)c(C(=O)NCc2ccccc2)c(O)c2ccccc21 | n | u | n | n | n | n
CNC(=O)c1cc2c(s1)CCCCCC2 | n | n | n | n | n | n
CC(C)CCn1c(NCCc2ccccc2)nc2c1c(=O)n(C)c(=O)n2C | 13µM | n | n | u | n | n
O=C/C(=C\Nc1ccccn1)c1nc2cc(Cl)ccc2o1 | n | 16µM | n | n | n | n
O=C(c1cc2ccccc2cc1O)N1CCN(c2cccc(Cl)c2)CC1 | n | u | n | n | n | n
Cc1cc(Cl)ccc1OCC(=O)OCC(=O)N(CC(C)C)c1c(N)n(Cc2ccccc2)c(=O)[nH]c1=O | n | n | n | n | n | n
CCCc1cc(=O)oc2cc(C)cc(OC(C)C(=O)NCc3ccccn3)c12 (centres undefined) | n | n | n | n | n | n
CCCCCc1ccnc(CC(=O)c2ccc(OC)cc2)c1 | n | n | n | 23µM | n | n
Cc1ccc(S(=O)(=O)N2CCN(C(=O)CCC(=O)Nc3ccc(Br)c(C)c3)CC2)cc1 | 13µM | n | n | n | n | n
COc1cccc(C2CC(c3ccc(Br)cc3)=NN2C(=O)c2ccncc2)c1OC (centres undefined) | u | u | n | 18µM | n | n
Cc1ccc(C)c(C(=O)N2CCC(c3nc4c(nnn4Cc4ccccc4)c(=O)[nH]3)CC2)c1 | n | x | x | n | x | x
CCOc1ccc(C(=O)NCCn2cc(SCC(=O)Nc3ccc4c(c3)OCCO4)c3ccccc32)cc1 | u | x | x | n | x | x
Cc1ccc(N(CC(O)CON=C2c3ccccc3-c3ccccc32)S(C)(=O)=O)cc1 (centres undefined) | 23.1µM | n | u | n | n | n
Cc1cc([N+](=O)[O-])ccc1NC(=O)C(C)N1CCN(c2ccccn2)CC1 (centres undefined) | 21µM | n | n | n | n | n
CN(C)S(=O)(=O)c1ccc2[nH]cc(/C=C/c3nc4ccccc4c(=O)n3-c3ccccc3)c2c1 | u | u | n | n | n | 3.3µM
CCOC(=O)[C@]12CCCC=C1N(Cc1ccc3c(c1)OCO3)C(=O)[C@H](CC(=O)N1CCC(c3ccccc3)CC1)C2 | 23µM | x | x | u | x | x
O=C(Nc1cccc2cccnc12)OC(Cl)(Cl)Cl | x | x | x | x | n | x
Cc1cccn2c(=O)c3cc(C(=O)N4c5ccccc5CC4C)n(C)c3nc12 (centres undefined) | u | n | n | u | n | n
CCc1nnc(NC(=O)CSc2nc3c([nH]c4ccccc43)c(=O)n2-c2ccc(OC)cc2)s1 | u | x | x | n | x | x
O=C(CCC(=O)N1Cc2ccccc2Oc2ncccc21)NCc1cccc(Cl)c1 | n | x | x | n | x | x
